# Compounds with a hit are over-represented: about 11% of the library has one in this group of screens.
# Pf growth 48h = P. falciparum growth inhibition at 48 hours (one generation). P. falciparum luciferase growth in erythrocytes, 48 h. Potency, µM (highest dose often 28.7 µM), inactives show top-dose activity change, negative = inhibition, usual class: inhibitors. actives 5.9% (n = 310,000). AID 504832
#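 First compound was added to culture medium, then infected red cells at 0.1% parasitemia and 2% hematocrit (final). After incubation at 37 C under 5% CO2, luciferase detection reagent was dispensed and light output recorded.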
# AmpC inh no detg = blocks E. coli AmpC beta-lactamase in detergent-free assay. AmpC nitrocefin hydrolysis, absorbance 480 nm, 0.0001% Triton. Potency, µM (titrated, usually from 57.1 µM), inactives show at the highest dose activity change, negative = inhibition, hits mostly inhibitors. actives 0.52% (n = 330,000);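 further: plate controls were no compound for no effect and no enzyme for full effect; nearly all actives have a fitted effect of over 20% in size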
# Target sequence (P00811 whole entry, looked up): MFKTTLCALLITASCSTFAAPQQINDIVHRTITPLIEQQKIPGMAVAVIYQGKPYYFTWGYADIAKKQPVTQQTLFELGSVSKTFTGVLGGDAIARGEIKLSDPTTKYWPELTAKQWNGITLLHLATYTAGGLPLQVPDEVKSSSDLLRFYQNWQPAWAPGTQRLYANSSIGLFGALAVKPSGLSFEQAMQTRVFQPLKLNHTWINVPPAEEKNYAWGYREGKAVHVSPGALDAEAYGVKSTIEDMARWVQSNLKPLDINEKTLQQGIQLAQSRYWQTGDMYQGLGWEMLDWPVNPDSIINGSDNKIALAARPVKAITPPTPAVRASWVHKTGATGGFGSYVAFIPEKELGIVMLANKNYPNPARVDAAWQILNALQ
#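 20 mM phosphate pH 7.0 + 0.01% (detergent screen) or 0.0001% Triton X-100; 5.3 nM AmpC reagent; cpd preinc 15 min RT; nitrocefin (800 uM stock) to start; A480 q20 s × 4 min; Activity was normalised to no-enzyme and no-compound control wells.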
# Pf growth 96h = P. falciparum growth inhibition at 96 hours | P. falciparum luciferase reporter growth, 96 h | Potency, µM (top dose mostly 28.7 µM), inactives show at the highest dose activity change, negative = inhibition, usual class: inhibitors | actives 6.9% (n = 320,000) | AID 504834
#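 Compounds incubated with erythrocytes infected by luciferase-expressing P. falciparum (2% hematocrit, 0.05% parasitemia final) for 96 hours, 37 C in 5% CO2. Growth inhibition scored as decreased luciferase luminescence.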
# AMA1-RON2 inh = disrupts binding of P. falciparum AMA1 to RON2; Potency, µM (titrated, usually from 58.2 µM), for inactives: at the top dose activity change, negative = inhibition, actives largely listed as inhibitors; AlphaScreen AMA1-biotinylated RON2 peptide binding; actives 0.2% (n = 360,000);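 further: 0% = vehicle wells and -100% = peptide control; nearly all actives have a fitted effect of over 45% in size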
#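 AMA1 (3D7) with his tag at 25 nM final met compounds first, then biotinylated RON2 peptide at 25 nM; detection used donor plus acceptor beads, 10 µg/mL apiece, read by AlphaScreen after 30 min at room temperature.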
# HCV inh = inhibitors of hepatitis C virus infection; Potency, µM (doses to about 41.8 µM), without a hit: at the top dose activity change, negative = inhibition, most hits filed as inhibitors; Huh7.5.1 HCVcc-Cre infection, luciferase reporter, 44 h; actives 3.4% (n = 340,000); AID 651820
#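 Whole-lifecycle infectious HCVcc-Cre system; cells 1,000/well, compound then virus (~0.5 moi) added 4 h after plating, 44 h culture. Luciferase read 15 sec following 15 min substrate incubation, room temp.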
# AmpC detergent = AmpC beta-lactamase inhibition with detergent present; AmpC hydrolysis of nitrocefin, absorbance 480 nm, 0.01% Triton; actives 0.041% (n = 370,000); Potency, µM (series often up to 114 µM), for inactives: at the highest dose activity change, negative = inhibition, hits mostly inhibitors; AID 485294; P00811;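 further: 0% = no-compound wells and -100% = no-enzyme wells; nearly all actives have a fitted effect of over 25% in size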
#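 AmpC (5.3 nM in the dispensed reagent) in 20 mM phosphate pH 7.0 with 0.01% (detergent screen) or 0.0001% Triton X-100 was preincubated with compounds for 15 min at room temperature. Nitrocefin was then added from an 800 uM solution, and hydrolysis was followed at 480 nm.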
# * hit, by the source's call; i = inactive; ? = inconclusive; · = no result shown; [ ] = remark or other dose. The call rests on the fitted dose curve; in most records, active means well fitted curve in the direction sought with a large enough effect; inconclusive means small, poorly fitted or top-dose-only effect, or another doubt; inactive means no such curve, though single readings can be large; an effect the other way counts as inactive or inconclusive. Unless noted, on the % scale 0 is the no-effect control and ±100 the full control effect; potency means the concentration at half of the fitted maximal effect.
SMILES,Pf growth 48h,AmpC inh no detg,Pf growth 96h,AMA1-RON2 inh,HCV inh,AmpC detergent
COc1cccc(C(=O)Nc2cccc(-c3nnc(-c4ccccc4)o3)c2)c1,·,·,·,-2.1%,?,·
O=C1C(=O)N(C2CCN(C(=O)c3ccc(Cl)cc3)CC2)CCN1Cc1ccc(F)cc1,·,·,·,·,·,4.1%
CC(=O)c1ccc(NC(=O)Cn2c3ncccc3c(=O)n2-c2ccc(C)cc2)cc1,·,·,·,·,·,3.1%
COc1ccc(/C=C/C(=O)Nc2ccc(C)c(S(=O)(=O)N3CCOCC3)c2)cc1,·,-20.1%,·,-3.4%,2.82µM*,·
CCCCCCCC(=O)Nc1cc(C(=O)NCCC)ccc1N1CCC2(CC1)CC(c1cccc(Br)c1)=NO2,?,-8.7%,?,-8.2%,-4.4%,?
COc1ccc(/C=N/NC(=O)c2ccc(N(C)S(=O)(=O)c3ccccc3)cc2)cc1,?,-21.7%,36.3%,42.8%,12.6µM*,-9.4%
N#CCC(CNc1ncc(C(F)(F)F)cc1Cl)OC(=O)c1cccc(C(F)(F)F)c1 (stereo not drawn),?,-1.6%,5.86µM*,0.3%,8.9%,6.0%
O=[N+]([O-])c1ccc2[nH]c3c(c2c1)CCCC3,-2.1%,-38.7%,2.8%,?,11.2µM*,10.4%
COc1ccc(-n2nc(C(=O)NCC(=O)Nc3cccc(Cl)c3)c3ccccc3c2=O)cc1,9.28µM*,-13.8%,11.7µM*,-1.3%,-26.1%,-6.3%
Cc1cc(C)n(-c2ccc(F)cc2CN2CCN(C3CCCC3)C(CCO)C2)n1 (stereo not drawn),18.5%,-20.6%,1.65µM*,8.4%,18.1%,2.1%
C[C@]12CCC3C(CCC4=CC(O)CC[C@@]43/C=N/O)C1(O)CCC2C1=CC(=O)OC1 (stereo partly drawn),-10.7%,-15.0%,-13.2%,17.4%,2.24µM*,1.6%
CNC[C@@H](Cc1ccccc1)NC[C@@H](CC1CCCCC1)NCCCc1ccccc1,?,125.3%,?,119.5%,?,?
COc1ccc(OC)c(CN2CCN(C(=O)c3ccco3)CC2)c1,15.0%,-1.8%,?,?,5.5%,-0.8%
OC[C@@H](O)C(O[C@@H]1O[C@@H](CO)[C@H](O)[C@H](O)[C@H]1O)[C@H](O)[C@@H](O)CO (stereo partly drawn),-23.0%,·,?,·,·,·
CC1CCCN(C(C(=O)NC2CCCCC2)c2cc3c(cc2[N+](=O)[O-])OCO3)C1 (stereo not drawn),?,-33.2%,0.9%,-6.5%,?,1.7%
Cc1cc(C)cc(C(=O)N2CC(=O)Nc3ccc(Br)cc3C2c2ccccc2)c1 (stereo not drawn),·,·,·,·,·,-6.1%
CC(=O)c1ccc(NC(=O)[C@@H]2CCCN2C(=O)OC(C)(C)C)cc1,58.5%,-14.5%,61.7%,2.6%,22.1%,-1.1%
O=[N+]([O-])c1ccc(/C=N\N2CCN(c3ccc(Cl)cc3)CC2)cc1,57.6%,-10.9%,60.4%,-2.3%,-4.4%,-7.3%
COc1ccc(NC(=O)C(CC(C)C)NC(=O)C2CCCCC2)cc1 (stereo not drawn),·,·,·,·,·,0.2%
O=C(C[n+]1cc(-c2ccc(Cl)cc2)n2c1CCC2)Nc1nc(-c2ccc(F)cc2)cs1,-2.6%,87.5%,?,-12.2%,10µM*,0.5%
COc1ccccc1COC(=O)c1cccc(S(=O)(=O)N2CCCC2)c1,?,-19.2%,?,19.7%,?,-13.1%
Clc1ccc(-c2csc(N3CCOCC3)n2)cc1,i,-2.0%,i,-19.8%,-9.0%,-10.8%
Cc1csc(NC(=O)CSc2nnc(-c3ccc(S(=O)(=O)N4CCCC4)cc3)o2)n1,5.86µM*,-6.1%,·,71.7%,-5.3%,?
COC(=O)c1[nH]c2cc(OC)c(OC)cc2c1/C=N/Nc1ccccc1,0.0%,20.0%,?,-2.6%,10µM*,-4.7%
CN1CCN(c2nc3c(c(=O)n(C)c(=O)n3C)n2CC(N)=O)CC1,-8.5%,-15.3%,·,24.3%,19.9%,31.6µM*
SMILES,Pf growth 48h,AmpC inh no detg,Pf growth 96h,AMA1-RON2 inh,HCV inh,AmpC detergent
Cc1ccc(F)cc1NC(=O)/C=C/c1ccc(S(=O)(=O)N2CCOCC2)cc1,·,-24.6%,·,-1.8%,?,·
O=C(NCc1ccccc1Cl)c1ccc2oc(=O)n(Cc3ccccc3)c2c1,·,·,·,·,·,3.9%
COc1ccccc1Nc1nc(N)nc(CN2CCN(Cc3ccccc3)CC2)n1,?,16.5%,?,-20.5%,6.3%,-18.8%
COc1ccc(NC(=O)CSCC(=O)N2c3ccccc3CCc3ccccc32)cc1,?,12.2%,?,-6.8%,2.4%,-0.7%
O=C(Nc1ccc(F)c(S(=O)(=O)N2CCOCC2)c1)C1CCCCC1,13.1µM*,-15.9%,?,6.7%[11.6 µM],?,?
COC(=O)c1cc2sc(Cl)cc2n1Cc1nc(-c2ccccc2C)oc1C,·,·,·,·,·,-0.8%
COC(=O)c1cc(NC(=O)c2c(F)c(F)c(F)c(F)c2F)cc(C(=O)OC)c1,4.7%,-51.7%,?,6.8%[2.32 µM],12.6µM*,-7.8%
COc1ccc(Cl)cc1NC(=O)CN(C)C(=O)c1cc2c(F)cccc2s1,7.38µM*,-1.1%,?,-4.7%,3.98µM*,7.3%
CC(=O)NCC(=O)NC1CCCc2c1cnn2-c1ccc(C(C)(C)C)cc1 (stereo not drawn),3.8%,101.0%,?,0.0%,-0.6%,0.4%
CCOc1cc2c(cc1/C=C1/NC(=O)N(CC(=O)OC)C1=O)OCO2,-7.3%,-1.0%,?,-1.8%,10µM*,2.9%
COC(=O)c1cc(CSc2nnc(-c3ccccc3)c(-c3ccccc3)n2)oc1C,0.8%,-23.5%,?,-5.7%,25.1µM*,-7.4%
CCOC(=O)CC(=O)CSc1nc2ccsc2c(=O)n1Cc1ccccc1,·,·,·,·,·,1.8%
Cc1cc(NC(=O)c2cccc(S(=O)(=O)N3CCCCCC3)c2)no1,·,-14.4%,8.28µM*,4.8%,4.8%,4.7%
COc1ccc(S(=O)(=O)N(Cc2ccccc2)c2ccccc2C(=O)O)cc1,2.3%,-23.0%,13.1µM*,7.0%,-3.4%,-5.6%
COc1ccc(OC)c(S(=O)(=O)N2CCCCC2C(=O)N2CCN(c3ccccn3)CC2)c1 (stereo not drawn),11.7µM*,33.7%,24.8%,3.8%,5.1%,?
O=C(NCCc1ccccc1)c1ccc(CSc2nc3ccncc3n2Cc2ccccc2F)cc1,·,·,·,·,·,22.1%
CCOc1cc(-c2nccc3cc(OC)c(OC)cc23)cc(OCC)c1OCC,10.4µM*,140.5%,10.7µM*,1.1%,?,-9.2%
CCOC(=O)c1cc(-c2ccccc2)sc1NC(=O)CN1C(=O)NC(CC)(c2ccccc2)C1=O (stereo not drawn),·,-42.2%,?,5.8%,-15.8%,-9.2%
COc1ccc(N2CC(NC(=O)COc3ccc4ccccc4c3)CC2=O)cc1 (stereo not drawn),·,·,·,·,·,-3.1%
